This is an account of results in PubChem BioAssay (EPA / NIEHS).

The source made the active and inactive calls. How the source made its calls: active means hit-call score of the fitted dose curve at least 0.9, where 1 is the maximum; inactive means score below 0.9.

In general, AC50 refers to the midpoint of the concentration-response curve, whichever way the signal moves.

In the test the test system is TTR (gene 7276). The test can be described thus: CCTE_GLTED_hTTR_0.125uM: CCTE's human Transthyretin (hTTR) Inhibition Assay, with 0.125uM TTR, Great Lakes Toxicology and Ecology Division (GLTED) Lab (AID 2284431).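 Further: hits lower the fluorescence signal relative to DMSO baseline.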 The procedure, abridged: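 TTR 0.125uM + test chemical, 2 h; ANSA probe displacement; ex 380/em 475 fluorescence; signal loss vs DMSO control.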
Turning to `CCCCCCCCCCCCc1ccc(O)cc1`, the AC50 was 1.62 µM (active).
On to `COc1ccc(-c2coc3cc(O)cc(O)c3c2=O)cc1`, for which the AC50 is 0.335 µM (active).
Then `CCCCCCCCCCCC(=O)N(C)CC(=O)O`, with 21.4 µM (active); and `O=S(=O)(O)c1ccc(N=Nc2c(O)ccc3ccccc23)cc1`, with 0.258 µM (active).
`Oc1ccc(-c2ccccc2)c(Cl)c1`: the AC50 is 0.0353 µM (active).
As for `O=C(OCCc1ccccc1)c1ccccc1`, the AC50 was 20.9 µM (active).
The value for `CC(C)(c1ccccc1)c1ccc(Nc2ccc(C(C)(C)c3ccccc3)cc2)cc1` was 20.2 µM (active); that for `CCCCCCCOC(=O)c1ccc(O)cc1` was 1.42 µM (active).
Turning to `CCCCCC[C@@H](O)C/C=C\CCCCCCCC(=O)OCC(O)CO` (stereo partly specified), the AC50 is 13.5 µM (active).
The value for `CC1=NN(c2ccc(S(=O)(=O)O)cc2)C(=O)C1N=Nc1ccccc1` (stereo unspecified) was 5.69 µM (active); that for `O=C(Oc1ccccc1)c1ccccc1O` was 4.91 µM (active).
`CCCCCCOc1ccc(N)cc1`: the AC50 is 21.2 µM (active).
Take `O=C(OCc1ccccc1)c1ccc(O)cc1`: the AC50 was 0.322 µM (active).
Then `Oc1ccccc1Cc1ccccc1O`, with 3.62 µM (active).
For the compound `COc1ccc(C(=O)c2ccccc2)c(O)c1`, the AC50 was 6.35 µM (active).
Then `Cc1ccc(C)c(OCCCC(C)(C)C(=O)O)c1`, with 0.499 µM (active).
